# Source: PubChem BioAssay
# Shown are actives, neighbours in structure and some others; about 1.3% of the full set was active somewhere.
# TCR act: activators of T cell receptors | Potency, µM (highest dose often 9.22 µM), for the others: at the top dose activation of IL-2 secretion, most hits filed as activators | primary human leukocytes, anti-CD3, IL-2 HTRF, 48 h | AID 504894 | 330,000 tested, under 10 active; further: % of control where 0% means no effect
#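 IL-2 release read by HTRF sandwich (Eu cryptate donor, d2 acceptor, 665 nm emission) after 48 hr exposure of primary human leukocytes to compound together with anti-CD3 beads in the absence of co-stimulatory signals.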
# BRCA1 expr act: activators of BRCA1 expression | MCF7-BRCA1-FFLuc reporter, luminescence, 48 h; response scale: scaled: vehicle 0%, 10 µM genistein 100% | Potency, µM (top dose mostly 46.1 µM), without a hit: at the top dose activation, most hits filed as activators | actives 1.1% (n = 380,000) | AID 624202; further: potency means the concentration at half of the fitted maximal effect; nearly all actives have a fitted effect of over 80% in size
#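 Activators of BRCA1 expression were detected as increased firefly luciferase luminescence in engineered MCF7 cells after 48 h compound incubation. Signals were scaled to genistein 10 microM as full activation.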
# PTHR1 ag: PTHR1 (human) receptor agonism | actives 0.075% (n = 410,000) | Potency, µM (highest dose often 115 µM), for the others: at the highest dose activation, usual class: activators | Q03431 | HEK293 GP2 PTHR1 cells, GloSensor cAMP luminescence, 1 h; further: potency means the concentration at half of the fitted maximal effect; nearly all actives have a fitted effect of over 55% in size
# Target sequence (Q03431 whole entry, looked up): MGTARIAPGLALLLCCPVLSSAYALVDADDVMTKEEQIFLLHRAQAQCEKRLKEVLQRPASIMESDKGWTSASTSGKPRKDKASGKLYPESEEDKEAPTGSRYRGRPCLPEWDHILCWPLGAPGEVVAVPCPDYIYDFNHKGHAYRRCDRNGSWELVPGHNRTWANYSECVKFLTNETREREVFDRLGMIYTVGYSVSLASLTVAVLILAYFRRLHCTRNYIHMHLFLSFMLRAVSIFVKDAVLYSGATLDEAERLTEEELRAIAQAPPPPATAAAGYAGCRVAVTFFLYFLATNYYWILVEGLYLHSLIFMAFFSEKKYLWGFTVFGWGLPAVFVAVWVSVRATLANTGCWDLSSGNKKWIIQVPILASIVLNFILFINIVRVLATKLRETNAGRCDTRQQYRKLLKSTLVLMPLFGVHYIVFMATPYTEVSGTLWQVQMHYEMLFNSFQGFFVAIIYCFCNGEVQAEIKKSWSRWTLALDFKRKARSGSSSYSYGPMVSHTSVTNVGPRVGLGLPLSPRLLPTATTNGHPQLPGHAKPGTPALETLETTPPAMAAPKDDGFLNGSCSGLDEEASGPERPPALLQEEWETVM
#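 HEK-293-derived GP2 cells expressing PTHR1 and a GloSensor cAMP reporter, 3,000/well, plated overnight, given luciferin plus IBMX (each 0.5 mM as added) for 1 h at 37 °C, then compound for 1 h at 37 °C. Luminescence was read after 15 min at room temperature.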
# IL2 activator: activates IL-2 in a cell-based reporter assay. IL-2 activation reporter assay, cell-based qHTS; stimulated with anti-CD3/CD4/CD28 beads; in transgenic mouse T cells. activation, % (series mostly up to about 46 µM). actives 0.065% (n = 360,000); in the data active means activation above about 50%; inconclusive means mostly about 30% to 49%; further: 0% is about no effect
#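 Readout is EGFP and DsRed signal by fluorescent plate cytometry after 18 h at 37 degrees C. Transgenic mouse T cells (750/well) received compound for 60 min before bead stimulation (anti-CD3, anti-CD4, anti-CD28); memory T cells served as non-tolerant control.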
# Mito fusion yeast: blocks mitochondrial division or promotes mitochondrial fusion; S. cerevisiae fusion-defective mutant growth rescue, CellTiterGlo 48 h; Potency, µM (top dose mostly 46.1 µM), without a hit: at the highest dose growth rescue (activation), usual class: activators; actives 0.23% (n = 320,000); further: potency means the concentration at half of the fitted maximal effect; % of control where 0% means no effect; nearly all actives have a fitted effect of over 45% in size
#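 Growth-rescue viability read-out: after 48 h at the non-permissive 37C in glycerol/ethanol YPEG, yeast mitochondrial fusion mutants are measured by CellTiterGlo luminescence; compounds (23 nl pinned per well) restoring growth score as division inhibitors or fusion activators.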
# Chronic BCR inh: inhibitors of chronic active B-cell receptor signaling. ABC-DLBCL IkBa-CBG/CBR reporter, luminescence ratio, 4 h. Potency, µM (titrated, usually from 46.1 µM), for inactives: top-dose activity change, negative = inhibition, usual class: inhibitors. actives 0.05% (n = 340,000); active means well fitted inhibition curve with a large enough effect in the signal ratio, with a control signal flat, not every such curve was filed as active; inconclusive means small, poorly fitted or top-dose-only effect, or effect the other way, or a change in a side signal; the % refers to the signal ratio;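 further: potency means the concentration at half of the fitted maximal effect; plate controls were basal doxycycline-induced cells for no effect and cells given 10 µM MG132 for full effect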
#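 Concentration-response series (up to 46 uM) were applied to TMD8 dual-reporter cells for 4 h at 37C with doxycycline. Green/red ratio, after filter-overlap correction, defined %Activity; red signal alone was normalised to basal cells and zero luminescence.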
# * hit, by the source's call; i = inactive; u = inconclusive; x = no result shown; ! = a repeat was not active; [ ] = remark or other dose. Unless noted, the call rests on the fitted dose curve; in most records, active means well fitted curve in the direction sought with a large enough effect; inconclusive means small, poorly fitted or top-dose-only effect, or another doubt; inactive means no such curve, though single readings can be large; an effect the other way counts as inactive or inconclusive.
SMILES,TCR act,BRCA1 expr act,PTHR1 ag,IL2 activator,Mito fusion yeast,Chronic BCR inh
COC(=O)c1[nH]c2cc(OC)c(OC)cc2c1/C=N/Nc1ccccc1,-2%,-25%,i,532*,-27%,-1%
CCOc1ccc(N(CC(=O)Nc2ccccc2OC)S(=O)(=O)c2ccccc2)cc1,x,-60%,-18%,0,1%,16µM*
O=C(O)c1ccc(/C=N/N2CCN(c3ccccc3)CC2)cc1,x,4.5µM*,-13%,-1,2%,1%
Cc1occc1-c1nnc(SCC(=O)N(C)c2ccccc2)o1,5%,11%,i,-4,2%,0%
CCOC(=O)N1CCN(/[N+]([O-])=N/OCOC)CC1,x,0%,x,x,x,x
COc1ccc(Nc2cc(C)c3c(O)cccc3n2)cc1,5%,u,i,-3,1%,0%
Cc1ccc(S(=O)(=O)N2CCN(c3nc(-c4ccc(CN5CCOCC5)s4)nc4ccccc34)CC2)cc1,x,4%,x,x,x,x
COc1ccc(O)c(/C=N/N2CCCCC2)c1,-2%,10µM*,-25%,1,-7%,2%
O=C(CCc1ccccc1)Nc1ccc(N2CCCCC2)cc1,5%[46.1 µM],11µM*,i,0,-11%,0%
Clc1ccc(N/N=C/c2ccncc2)cc1Cl,4%[46.1 µM],7.1µM*,i,-2,u,u
O=C(CCCOc1ccc(Cl)cc1Cl)Nc1ccccc1C(=O)O,1%,6.3µM*,-21%,-1,3%,3%
Cc1ccc(OCCSc2nc(N)cc(N)n2)cc1,-2%,u,-13%,1,u,u
COc1cccc(C(O)c2ncc(-c3ccccc3)[nH]2)c1 (stereo not drawn),x,17%,i,1,x,x
COc1ccccc1N1CCN(C(c2ccccn2)c2nnnn2C2CCCCC2)CC1 (stereo not drawn),-3%,-16%,i,2,10%,19%
COCc1cc(C)nc(SCC(=O)Nc2ccc(C)c(C)c2)c1C#N,1%,4µM*,-3%[57.5 µM],0,-1%,-2%
CCOC(=O)c1c(NC(=O)Cc2cccs2)sc(C(=O)NC2CCCCC2)c1C,-5%,16%,-8%[57.5 µM],-2,2%,0%
COC(=O)N/N=C\c1ccccc1OC/C=C/c1ccccc1,-4%,11µM*,i,-2,-2%,u
Nc1c(-c2ccccc2)cnn1-c1cccc(C(F)(F)F)c1,3%,5µM*,-73%[57.5 µM],0,11%,-17%
Fc1ccc(-c2nnc3n2CCCCC3)cc1,-3%,-13%,i,1,16µM*,1%
COc1cc(/C=c2\[nH]c(=O)/c(=C/c3cc(OC)c(OC)c(OC)c3)[nH]c2=O)cc(OC)c1OC,x,12%,x,x,x,x
O=C(O)Cn1cc(/C=c2/sc3nc4ccccc4n3c2=O)c2ccccc21,-3%,-9%,-55%,166*,-4%,u
N/C(=N\OC(=O)Cc1ccc(Cl)cc1)c1ccccn1,-4%,10µM*,-19%[57.5 µM],1,-4%,1%
CC1CCCN(c2ncnc3c2cnn3-c2ccc(F)cc2)C1 (stereo not drawn),x,x,-38%,x,x,14%
COc1ccc(C(C)=O)cc1COC(=O)c1cc(=O)c2ccccc2o1,0%,-2%,i,0,7%,0%
COc1ccc(CNC(=O)Cc2ccc(NC(=O)C3=C(C)OCCS3)cc2)cc1,0%,48%,-23%,1,-2%,20µM*
SMILES,TCR act,BRCA1 expr act,PTHR1 ag,IL2 activator,Mito fusion yeast,Chronic BCR inh
CCCCOC(=O)c1ccc(NC(=O)c2c(Cl)ccc(Cl)c2OC)cc1,-5%[46.1 µM],-9%,-5%,-3,16µM*,4%
Cc1csc(Nc2nc(N)c(C(=O)Nc3ccccc3)o2)n1,1%,7.9µM*,-21%,-4,-6%,u
Cc1ccc2oc(-c3ccc(C)c(NC(=O)COc4ccccc4C)c3)nc2c1,x,18%,x,x,x,x
N#CCCCc1cn(-c2nc3ccccc3s2)nn1,x,10µM*,-42%,0,x,x
O=C(Nc1ccn(Cc2ccccc2)n1)c1ccc2c(c1)OCO2,-2%,u,-24%,0,1%,u
COc1cc(N(C)C)c(OC)cc1C=C1C=CC=C1,x,-3%,x,x,x,x
Cc1cccc(OCC(=O)N2CCC(c3ccccc3)C2)c1 (stereo not drawn),x,7.9µM*,-13%[57.5 µM],-2,-8%,u
O=C(N=C1N=C2C=CC=CN2Cc2ccccc21)c1ccc(S(=O)(=O)N2CCCC2)cc1,-4%,u,-13%,-2,-4%,u
Cc1ccc(CNC(=O)c2ccc[nH]2)cc1,4%,9%,-4%,-3,-1%,-5%
COc1ccc(-c2ccc3nccn3c2)cc1,x,22%,i,0,x,x
COc1ccc(Cl)cc1NC(=O)Nc1ccc(C(=O)N2CCCC2)cc1,8%,u,-19%,-3,0%,4%
Cc1nn(CC(=O)N(C)C2CCS(=O)(=O)C2)c(C)c1S(=O)(=O)N(C)C (stereo not drawn),-1%,8%,-19%,0,3%,0%
Cc1ccc(Nc2nc(CSc3nnnn3C)cs2)cc1,-5%,3.2µM*,11%[57.5 µM],0,-6%,10%
O=C(Nc1nnc(-c2cccs2)o1)c1cc(-c2ccccc2)nc2ccccc12,-3%,-57%,-36%,3,13µM*,-10%
Cc1ccc(-c2cc(C(=O)O)c3ccccc3n2)c(C)c1,0%,99%,i,0,5%,15%
CN(c1cnn(-c2ccccc2)c(=O)c1Cl)n1cccc1,-1%,11µM*,i,0,13%,11%
CC(C)Cc1cc(C(=O)N2CCCC(C(=O)c3cc(F)ccc3F)C2)no1 (stereo not drawn),-9%,-6%,-27%,-2,11µM*,3%
COc1ccc(C2CC(c3cccs3)=NN2C(=O)CSc2nc(=O)n3cc(C)ccc3n2)cc1 (stereo not drawn),2%,-28%,-19%,0,20%,3%
CCN(CC)c1cc(C)c(/C=C/c2ccnc3ccccc23)cc1C,x,-9%,x,x,x,x
O=C(CSc1ccccn1)Nc1ccc2c(c1)CCC2,-3%,10µM*,-9%,0,1%,u
O=C(COC(=O)c1ccc(F)cc1Cl)NC1CCCCCCC1,4%,3%,-22%,-1,x,-2%
c1ccc(OCCOc2ncnc3ccccc23)cc1,-1%,10µM*,i,-1,0%,u
CCOC(=O)C1=C(c2ccccc2)NC(=O)NC1c1ccsc1 (stereo not drawn),2%,-8%,-7%,2,1%,u
